Consider 34 compounds from PubChem BioAssay AID652283 (National Center for Advancing Translational Sciences (NCATS), 2013).

Structures are written as SMILES. Inconclusive results are not listed. Unmarked numbers belong to inactive results. The source made the active and inactive calls. The call rests on the fitted dose curve; in most records, active means well fitted inhibition curve with a large enough effect; inconclusive means small, poorly fitted or top-dose-only effect; inactive means no such curve, though single readings can be large or run the other way.

This assay is described as follows: qHTS Assay for Lipid Storage Modulators: COS7 Assay against Probe and Analogs. Conditions: COS7 lipid droplet area, BODIPY imaging, 18 h; cells loaded with 400 µM oleic acid. A digest of the protocol:
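Lipid droplets, stained with BODIPY 493/503 (nuclei with Hoechst), were counted from microscope images by visual examination and image segmentation. Before fixation, COS7 cells had 17-18 h compound exposure with 400 microM oleic acid in 5% FBS medium, 0.2% DMSO.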
In the case of `O=C(NCCc1ccc(O)c(O)c1)c1cc2sccc2n1Cc1ccccc1`, the max response was 20.9%. The same measure, in the same setting: next, `CC(C)(C)OC(=O)N1CCCCC1C(=O)NC1CCCc2c1cnn2-c1ccc(F)cc1F` (centres undefined): 7.96%. For the compound `COc1cccc(-n2ncc3c2CCCC3NC(=O)c2ccccn2)c1` (centres undefined), the Potency is 5.9 µM (active). In the case of `Cc1cc2c(cc1C1(c3ccc(C(=O)O)cc3)CC1)C(C)(C)CCC2(C)C`, the max response was -1.19%. As for `CCOc1ccc(CCNC(=O)c2cccc(C(=O)c3ccccc3)c2)cc1OCC`, the Potency was 14.8 µM (active). As to `CCOC(=O)C1CCN(C(=O)C2(NC(=O)Nc3ccccc3Cl)CCCCC2)CC1`, the max response is -103%. Turning to `CCOc1ccc(CCN(C)C(=O)c2cc3sccc3n2Cc2ccccc2)cc1OCC`, the Potency was 11.8 µM (active). In the case of `O=C(NC1CCCc2c1cnn2-c1ccc(F)cc1F)c1cnon1` (centres undefined), the max response was 13.2%. On the same count and under the same terms, next, `CCOc1ccc(CCNC(=O)c2ccc3[nH]ccc3c2)cc1OCC`: 20.9%. Regarding `CCOc1ccc(CCNC(=O)c2cc3sccc3n2C)cc1OCC`, the Potency is 8.33 µM (active). On the same count and under the same terms, next, `CCOc1ccc(CCNC(=O)c2cc3ccccc3n2Cc2ccc(Cl)c(F)c2)cc1OCC`: 0.332 µM (active); `CCOc1ccc(CCNC(=O)c2cc3sccc3n2Cc2ccccc2)cc1OCC`: 0.935 µM (active). `CN(C)Cc1ccc(-c2nc3cccc4c3n2CCNC4=O)cc1`: the max response is 3.13%.

Regarding `COc1ccc(-n2ncc3c2CCCC3NC(=O)c2ccccn2)cc1` (centres undefined), the Potency was 4.69 µM (active).

Turning to `O=C(NC1CCCc2c1cnn2-c1ccc(F)cc1F)c1ccc(C(=O)c2ccccc2)cc1` (centres undefined), the max response is 18.1%.

For `CCn1c(C(=O)NCCc2ccc(OC)cc2)cc2sccc21`, the max response was 14.9%. As to `O=C(NCCc1ccc2c(c1)OCO2)c1cc2sccc2n1Cc1ccccc1`, the max response was 19.6%. Regarding `O=C(NC1CCCc2c1cnn2-c1ccc(F)cc1F)c1cnccn1` (centres undefined), the max response was -14.9%. For `CCOC(=O)C1CCN(C(=O)C(C)(C)NC(=O)Nc2ccc(Oc3ccccc3)cc2)CC1`, the Potency is 6.62 µM (active). Take `CCOc1ccc(CCNC(=O)c2ccc3ccccc3n2)cc1OCC`: the max response is -25%. In the case of `CCOc1cc(CCNC(=O)c2cc3sccc3n2Cc2ccccc2)cc(F)c1OCC`, the Potency was 2.35 µM (active). Regarding `CN(C)CC(=O)NC1CCCc2c1cnn2-c1ccc(F)cc1F` (centres undefined), the max response is 19.8%. The same measure, in the same setting: under `CCOc1ccc(CCNC(=O)c2ccccn2)cc1OCC` stands 1.41%.

As to `CCOc1ccc(CCNC(=O)C2CCCCC2)cc1OCC`, the max response was -8.52%. The same measure, in the same setting: under `O=C(NC1CCCc2c1cnn2CCO)c1ccccn1` (centres undefined) stands 14.9%. On to `CCOc1cc2c(cc1OCC)CN(C(=O)c1cc3sccc3n1Cc1ccccc1)CC2`, for which the Potency was 3.32 µM (active). As to `CCOc1ccc(CCNC(=O)CN(C)C)cc1OCC`, the max response is -3.2%. With `CCOc1ccc(CCNC(=O)c2cc3sccc3n2Cc2ccccn2)cc1OCC`, the Potency is 1.48 µM (active). Regarding `O=C(NC1CCCc2c1cnn2-c1ccc(F)cc1F)c1cccs1` (centres undefined), the max response was -60.6%.

Turning to `CCOC(=O)C1CCN(C(=O)C(C)(C)NC(=O)Nc2ccccc2Cl)CC1`, the Potency is 13.2 µM (active). On the same count and under the same terms, under `CCOC(=O)C1CCN(C(=O)C2(NC(=O)Nc3ccc(F)cc3F)CCCCC2)CC1` stands 16.6 µM (active). Consider `Cc1cccc(-c2ccc3ncnc(NCc4cccc(F)c4)c3c2)c1`, for which the max response is -9.55%. On to `CCOc1ccc(C(C)CNC(=O)c2cc3sccc3n2Cc2ccccc2)cc1OCC` (centres undefined), for which the Potency was 11.8 µM (active). As to `CC(C)(NC(=O)Nc1ccccc1Cl)C(=O)N1CCC(C(=O)O)CC1`, the max response is 21.7%.
